Hit rate of the full screen: of about 85,000 compounds, about 440 (0.52%) showed an effect of 50% or more. Many of the other results were omitted from the sample, so strong results are more common in it than they were.
Test: In vitro enzyme assay to detect hydrolysis of chlorophenol red-beta-D-[…] directly proportional to the number of Toxoplasma stably expressing beta-galactosidase
Format: functional, organism-based, Toxoplasma gondii
Design: scale not given: in the data most compounds retested in dose-response had high values

SMILES: Cc1cc(=O)cc(C(=O)NCCCc2ccncc2)o1
- Percent Effect (50 µM): 15.6%

SMILES: CN1N=C(C(=O)NCCn2cccc2)CCC1=O
- Percent Effect (50 µM): 4.885%

SMILES: Cc1nc(N2CCN(C(=O)c3ccco3)CC2)c2c(n1)c(C)nn2C
- Percent Effect (10 µM): 56.5%

SMILES: c1ccc(COCCc2noc(C3CNC3)n2)cc1
- Percent Effect (50 µM): 62.37%

SMILES: CN(C)C(=O)Nc1cc(F)cc(F)c1
- Percent Effect (50 µM): 57.68%

SMILES: O=C(CN1CCCC(c2noc(C3CC3)n2)C1)N1CCCC1 (stereo not drawn)
- Percent Effect (10 µM): 4.609%

SMILES: COc1c(CNC2CCOc3c(Cl)cccc32)c(C(C)C)nn1C (stereo not drawn)
- Percent Effect (10 µM): 50.26%

SMILES: Cc1cc(CNCc2c(C)nn(C)c2N2CCOCC2)no1
- Percent Effect (10 µM): -17.93%

SMILES: CSCC(=O)NC(C1CCNCC1)[C@H]1C[C@@H](O)C1 (stereo partly drawn)
- Percent Effect (50 µM): 54.38%

SMILES: Cc1cc(C(=O)NCc2cccn2C)nn1C
- Percent Effect (10 µM): 1.66%

SMILES: CCCNC(=O)C1CCCN1 (stereo not drawn)
- Percent Effect (50 µM): 2.398%

SMILES: COC[C@@H]1CCC[C@@]12CN(Cc1ccco1)CCO2.O=C(O)C(F)(F)F
- Percent Effect (10 µM): -11.03%

SMILES: CC(C(N)=O)N(C)CCCOc1ccccc1 (stereo not drawn)
- Percent Effect (50 µM): 9.989%

SMILES: Cc1ccc(CN2Cc3nnn(C)c3C(COCC(=O)N(C)C)C2)s1.O=C(O)C(F)(F)F (stereo not drawn)
- Percent Effect (10 µM): -13.89%

SMILES: O=C(NCc1ccc2c(c1)OCO2)N1CCCCC1
- Percent Effect (50 µM): -4.35%

SMILES: Cc1ncc(CN2CCOC(c3ccc(-c4cc[nH]n4)cn3)C2)s1 (stereo not drawn)
- Percent Effect (10 µM): -16.2%

SMILES: NC(=O)C[C@@H](N)c1ccc(Cl)cc1
- Percent Effect (50 µM): 0.4297%

SMILES: CSc1ccc(CNC(=O)C(C)O)cc1 (stereo not drawn)
- Percent Effect (50 µM): -1.798%

SMILES: COc1ccc(OC)c(N2C(=O)CCC2=O)c1
- Percent Effect (50 µM): -4.608%

SMILES: CC(C)CCN1CCN(C(=O)c2nccnc2N)CC1
- Percent Effect (50 µM): 0.2706%

SMILES: CC1(C)CNCCC(=O)C1
- Percent Effect (50 µM): -1.716%

SMILES: CCc1cc(NCc2cccnc2)n2nccc2n1
- Percent Effect (50 µM): 3.949%

SMILES: CCCc1ccc(CN2CCC(NC(C)=O)C2)o1 (stereo not drawn)
- Percent Effect (50 µM): 2.217%

SMILES: COC(=O)c1ccc(NCC(=O)N2CCCCC2)cc1
- Percent Effect (50 µM): -5.615%

SMILES: CCSc1cc(C(=O)N2CC[S+]([O-])CC2)ccn1
- Percent Effect (50 µM): 18.59%

SMILES: CNCC(C)CNC(=O)c1ccc(C(N)=O)nc1 (stereo not drawn)
- Percent Effect (50 µM): -13.42%

SMILES: O=C(NCc1cccc(Cl)c1)c1cnns1
- Percent Effect (50 µM): -15.41%

SMILES: Cc1nn(C)c(=O)c2nn(-c3ccc(F)cc3)c(C)c12
- Percent Effect (10 µM): -17.45%

SMILES: O=C(NCc1n[nH]c(=O)[nH]1)C1COc2ccccc21 (stereo not drawn)
- Percent Effect (50 µM): -1.703%

SMILES: OC[C@@H]1CCCN1Cc1ccc(F)c2cccnc12
- Percent Effect (50 µM): 78.15%

SMILES: Cc1ocnc1CNC(=O)c1ccon1
- Percent Effect (50 µM): 99.22%

SMILES: Cc1ccc(F)cc1S(=O)(=O)N1C[C@H](C2CC2)[C@@H](N)C1
- Percent Effect (50 µM): 98.86%

SMILES: CC(C)(CC1CCCNC1)C(N)=O (stereo not drawn)
- Percent Effect (50 µM): 7.36%

SMILES: N#CCCNC(=O)CN1CCCCCC1
- Percent Effect (50 µM): -10.45%

SMILES: CCn1nc(C)c2nc(C(C)C)nc(NCCOC)c21
- Percent Effect (10 µM): 21.04%

SMILES: Cc1nc(-n2nc(-c3cccs3)cc2N)[nH]c(=O)c1C
- Percent Effect (10 µM): 4.893%

SMILES: c1cncc(C2=NOC3(CCN(Cc4c[nH]c5ccccc45)CC3)C2)c1
- Percent Effect (10 µM): 26.44%

SMILES: Cn1cc(CN2CC(C(=O)Nc3ccccc3)C3(CCOCC3)C2)cn1.O=C(O)C(F)(F)F (stereo not drawn)
- Percent Effect (10 µM): -1.627%

SMILES: O=C(NCCCNCc1ccccc1)c1ccco1
- Percent Effect (50 µM): -4.419%

SMILES: Cc1ccc(CN(CCCn2ccnc2)Cc2cnn(C)c2)s1.O=C(O)CC(O)(CC(=O)O)C(=O)O
- Percent Effect (10 µM): -58.36%

SMILES: Cc1ccc(C(=O)NCCCN2CCCC2)cc1
- Percent Effect (50 µM): 3.9%

SMILES: NCCNC(=O)c1ccc(-c2ccc(Cl)cc2)s1
- Percent Effect (50 µM): 89.1%

SMILES: CCn1nc2c(cc1=O)CN(c1ncnc3sccc13)CC2
- Percent Effect (10 µM): 58.75%

SMILES: COc1ccccc1SC(C)C(=O)N1CCNC1=O (stereo not drawn)
- Percent Effect (50 µM): 15.55%

SMILES: COc1c(C)cnc(CN(C)C)c1C
- Percent Effect (50 µM): 0.7571%

SMILES: CSCC[C@H](N)C(=O)N(C)Cc1ncc(Cl)n1C
- Percent Effect (50 µM): -3.024%

SMILES: COc1cccc(CO)c1C
- Percent Effect (50 µM): -13.36%

SMILES: CCn1ccnc1C(C)N (stereo not drawn)
- Percent Effect (50 µM): 1.366%

SMILES: O=C(c1cnn(-c2ccccc2)c1)N1CCCCC1
- Percent Effect (50 µM): -4.798%

SMILES: COc1ccc(NS(=O)(=O)c2cnc(NC(C)=O)s2)cc1
- Percent Effect (10 µM): 74.55%

SMILES: CC(CCO)CNS(=O)(=O)c1ccccc1F (stereo not drawn)
- Percent Effect (50 µM): 13.76%

SMILES: O=C(CCCNC(=O)C1CC1)Nc1cnn(-c2ccccc2Cl)c1
- Percent Effect (10 µM): 12.28%

SMILES: Cc1cc(C(=O)O)cc(S(=O)(=O)Nc2ccc3c(c2)OCCO3)c1C
- Percent Effect (10 µM): -2.504%

SMILES: NCc1ccc(C(=O)N2CCN(C3CC3)C(=O)C2)cc1
- Percent Effect (50 µM): 8.158%

SMILES: CC(CO)(CO)NC(=O)Nc1cc(Br)ccc1F
- Percent Effect (50 µM): 12.92%

SMILES: COCCn1ccnc1CN(C)[C@H]1COC[C@@H]1O
- Percent Effect (50 µM): -5.172%

SMILES: O=C(Nc1ccccn1)N1CCCN(C2CC2)CC1
- Percent Effect (50 µM): 3.024%

SMILES: Cc1cc(C)n(C2=NC(NCCC(C)C)c3c(sc4c3CCCC4)N2)n1 (stereo not drawn)
- Percent Effect (10 µM): -32.33%
